Experiment [1] can be described thus: qHTS for Activators of Parkin Expression: LOPAC Validation Assay (NLuc Reporter) (AID 720572;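 also: 0% = DMSO and 100% = positive control compound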). The gist of the method:
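Neuronal line stably carrying a FLuc/NLuc coincidence reporter under the Parkin promoter, seeded 24 h, then dosed in 7-point series for 24 h at 37 C. NLuc luminescence read after FLuc; normalized to DMSO and positive control (100%).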
In general terms: In qHTS, concentration-response curves come from the screen itself.

A short description of experiment [2]: qHTS for Activators of Parkin Expression: LOPAC Validation Assay (FLuc Reporter) (AID 720573;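 also: 0% = DMSO and 100% = positive control compounds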). The gist of the method: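 FLuc signal from Parkin-promoter coincidence reporter neuronal cells, normalized to DMSO and positive control (100%). Cells (1,500/well) pre-incubated 24 h, then exposed to LOPAC compounds in 7-point dose response for 24 h at 37 C, 5% CO2.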

In experiment [3] the target is T1, Hexokinase-4 (Homo sapiens) + Glucokinase regulatory protein (Homo sapiens) (UniProt P35557+Q14397). The experiment is described as follows: qHTS assay for inhibitors of recombinant human GCK-GKRP interaction: Diaphorase-coupled assay (AID 743205). The gist of the method: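 A kinetic fluorescence read (Ex 525/Em 590 nm, every minute for 30 minutes) tracked resorufin from a G6PDH-diaphorase coupled GCK reaction. It contained 10 nM GST-GCK, 10 nM FLAG-GKRP, 5 mM glucose, 0.4 mM ATP in Hepes pH 7.6. Normalized to with/without-enzyme DMSO controls.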
T1 sequence (P35557 whole entry, looked up): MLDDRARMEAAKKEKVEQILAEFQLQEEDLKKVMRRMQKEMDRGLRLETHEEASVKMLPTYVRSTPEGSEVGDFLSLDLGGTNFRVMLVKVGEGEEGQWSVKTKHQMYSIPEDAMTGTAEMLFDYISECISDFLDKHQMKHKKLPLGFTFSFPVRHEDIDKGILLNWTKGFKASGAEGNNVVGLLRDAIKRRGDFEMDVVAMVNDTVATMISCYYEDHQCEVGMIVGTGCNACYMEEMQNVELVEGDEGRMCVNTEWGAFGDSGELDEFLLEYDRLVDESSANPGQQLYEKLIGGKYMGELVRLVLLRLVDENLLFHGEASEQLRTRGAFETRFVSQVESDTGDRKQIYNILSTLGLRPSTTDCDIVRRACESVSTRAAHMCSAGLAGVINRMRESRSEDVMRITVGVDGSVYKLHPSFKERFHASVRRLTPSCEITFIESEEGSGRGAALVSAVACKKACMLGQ
T1 sequence (Q14397 whole entry, looked up): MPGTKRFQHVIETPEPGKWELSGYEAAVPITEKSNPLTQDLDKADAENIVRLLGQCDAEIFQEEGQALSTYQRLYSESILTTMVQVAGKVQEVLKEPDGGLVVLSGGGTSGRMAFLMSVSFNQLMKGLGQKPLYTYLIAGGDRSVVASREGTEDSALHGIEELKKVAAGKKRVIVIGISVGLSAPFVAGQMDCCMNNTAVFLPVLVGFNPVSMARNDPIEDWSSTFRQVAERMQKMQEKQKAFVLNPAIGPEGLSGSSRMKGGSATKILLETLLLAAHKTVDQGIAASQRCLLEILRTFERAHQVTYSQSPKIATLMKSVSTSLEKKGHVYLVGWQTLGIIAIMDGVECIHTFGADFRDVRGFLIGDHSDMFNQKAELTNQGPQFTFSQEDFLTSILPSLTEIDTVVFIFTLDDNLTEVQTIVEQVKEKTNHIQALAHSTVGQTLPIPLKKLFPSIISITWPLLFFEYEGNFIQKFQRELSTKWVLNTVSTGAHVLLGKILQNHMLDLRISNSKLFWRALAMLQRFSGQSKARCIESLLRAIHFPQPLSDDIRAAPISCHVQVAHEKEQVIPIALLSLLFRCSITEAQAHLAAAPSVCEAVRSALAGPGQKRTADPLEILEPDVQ

Experiment [4] deals with T1, Hexokinase-4 (Homo sapiens) + Glucokinase regulatory protein (Homo sapiens). Briefly: qHTS assay for inhibitors of recombinant human GCK-GKRP interaction: ADP-Glo assay (AID 743206).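 Also: plate controls were DMSO plus enzyme for no effect and no enzyme for full effect.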 The procedure, abridged:
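GST-GCK and FLAG-GKRP (15 nM each in the dispensed mix, with 2 uM S6P) react with 0.4 mM ATP and 5 mM glucose (final) in Hepes pH 7.6 for 60 min at room temperature. ADP is measured by ADP-Glo luminescence.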

Experiment [5] shares this target. The experiment is described as follows: qHTS assay for inhibitors of recombinant human GCK-GKRP interaction: HTRF assay (AID 743207).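 Also: 0% = DMSO with GCK present and -100% = DMSO wells lacking GCK.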 The gist of the method: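 After 60 min equilibration at room temperature with anti-FLAG XL665 and anti-GST antibodies, FRET ratio (665/615 nm, excitation 320 nm) was read. Proteins: GST-GCK and FLAG-GKRP, each 5 nM, plus 2 uM S6P, pH 7.1 buffer; GCK-free wells define minimum signal.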

The nature of experiment [6]: qHTS Assay for Identifying Gametocytocidal Compounds (AID 743244). Also: potency is read from the fitted curve at half-maximal effect.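 As to max response: % is scaled to controls: 0 for no effect and ±100 for the full control effect; actives lower the fluorescent signal which means gametocytes are killed.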 The settings on record: P. falciparum 3D7 stage III-V gametocytes, alamarBlue, 72 h; max response: hits give low values. The procedure, abridged: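 Stage III-V P. falciparum 3D7 gametocytes, 20,000 per well, were exposed to compounds for 72 h at 37C, 5% CO2. AlamarBlue was then added for 24 h and viability was read as fluorescence at Ex 525/Em 598 nm.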

Experiment [7] is described as follows: qHTS assay for small molecule agonists of the antioxidant response element (ARE) signaling pathway measured by Nrf2-dependant transcriptional activity (AID 720636; active = well fitted curve in the direction sought with a large enough effect in the repeat runs; an effect the other way counts as inactive or inconclusive; also: % of control where 0% means no effect). The procedure, abridged:
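ARE-luc HepG2 cells carrying an Nrf2-responsive luciferase reporter were plated in medium with 1% dialyzed FBS, left 6 hr at 37 C to attach, then exposed to compound for 16 hr. Luciferase luminescence was read after ONE-Glo addition.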

The nature of experiment [8]: qHTS assay for small molecule antagonists of the retinoid-related orphan receptor gamma (ROR-gamma) signaling pathway - cell viability counter screen (AID 720652; active = well fitted curve in the direction sought with a large enough effect in the repeat runs; an effect the other way counts as inactive or inconclusive;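 also: series mostly up to about 92 µM; compound exposure lasted 16 hr before ATP read; % is scaled to controls: 0 for no effect and ±100 for the full control effect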). The procedure, abridged: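 Cytotoxicity is quantified via intracellular ATP (CellTiter-Glo luminescence) in doxycycline-induced CHO ROR response element-luciferase reporter cells treated with compound for 16 hr at 37 C, 5% CO2.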

The nature of experiment [9]: qHTS assay for small molecule agonists of the antioxidant response element (ARE) signaling pathway measured by Nrf2-dependant transcriptional activity - cell viability counter screen (AID 720653; active = well fitted curve in the direction sought with a large enough effect in the repeat runs; an effect the other way counts as inactive or inconclusive; also: % is scaled to controls: 0 for no effect and ±100 for the full control effect). The following applies: ARE-bla HepG2 viability, CellTiter-Glo ATP luminescence, 16 h; max response: hits give low values. The procedure, abridged: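 ARE-bla HepG2 cells (2,000/well) rested 5 hrs at 37C/5% CO2, then exposed to compounds in DMSO for 16 hrs. Viability was read in the same wells as intracellular ATP by luminescence, 30 min at room temperature after reagent addition.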

The nature of experiment [10]: qHTS assay for cell viability of HEK293 cells (AID 743288). Also: % is scaled to controls: 0 for no effect and ±100 for the full control effect; nearly all actives have a fitted effect of over 50% in size. The settings on record: ATP luminescence (CellTiter-Glo), 18 h, hits give low values. The gist of the method:
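Total intracellular ATP, measured with a luciferase-coupled reagent, indicates the number of viable HEK293 cells. Exposure to test chemicals lasts 18 h at 37 C in 1,536-well format at 2,000 cells/well.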

Where “and” joins values, the source holds several entries; their conditions need not be identical. Identical values can stand only once. Values without a mark were called inactive. Inconclusive results are not listed. Calls of active or inactive are those of the source. Unless noted, calls follow the shape of the dose curve; as a rule, active = well fitted curve in the direction sought with a large enough effect; inconclusive = small, poorly fitted or top-dose-only effect, or another doubt; inactive = no such curve, though single readings can be large; an effect the other way counts as inactive or inconclusive.

In the case of `CCN(CC)CCOC(=O)C1(C2CCCCC2)CCCCC1`, the Potency entry in [1] is “inactive”. The result in experiment [2], in experiment [3], in experiment [4] and in experiment [5] was inactive. In addition, the max response in experiment [6] is 0.472% and 32.4%.
Consider `CSc1ccc2c(c1)N(CCC1CCCCN1C)c1ccccc1S2` (stereo not drawn), for which the Potency result in experiment [1] was “inactive”. The compound was classed as inactive in [2], in experiment [3], in experiment [4] and in experiment [5]. Besides, in [6], the Potency was 2.51 µM (active).
`OCc1cc(C(O)CNCCCCCCOCCCCc2ccccc2)ccc1O` (stereo not drawn): the Potency entry in experiment [1] was “inactive”. In addition, the compound was classed as inactive in [2], in experiment [4] and in [5]. Also, the Potency in [6] is 10 µM (active).
For the compound `NCCNCCNCCN`, the result in experiment [7] was inactive. The Potency result in [8] was “inactive”. In addition, the max response is -12.2% in [9], -8.14% in experiment [6] and -5.67% in experiment [10].
Take `Cc1cccc(Nc2cc(Cl)nc(SCC(=O)O)n2)c1C`: the call in experiment [7] was inactive. Also, the figures for the max response in [9], in experiment [6] and in [10] were -4.18%, -1.09% and -9.34%, respectively.
Take `Cc1cc2nc3c(=O)[nH]c(=O)nc-3n(C[C@H](O)[C@H](O)[C@H](O)CO)c2cc1C`: in experiment [7], the compound was called inactive. The Potency entry in experiment [8] was “inactive”. Besides, the max response in experiment [9] is 0.335%; in experiment [10], -6.02%.
For `CC12CCC(CC1)C(C)(C)O2`, the result in experiment [7] was inactive. Besides, in experiment [8], the Potency entry is “inactive”. For the same compound, the max response was 3.37% in experiment [9], 7.91% in experiment [6] and 4.94% in experiment [10].
As to `CC(O)COc1ccccc1` (stereo not drawn), the compound was classed as inactive in [7]. The max response in experiment [9] was -6.41%; in experiment [6], 8.99%; in experiment [10], 1.97%.
As to `Cc1cc(CC(=O)O)n(C)c1C(=O)c1ccc(Cl)cc1`, in experiment [7], the result was inactive. For the same compound, the Potency entry in experiment [8] is “inactive”. Also, the max response in [9] is -9.23%; in [6], 5.09% and -10.7%; in experiment [10], 2.85%.
As to `O=C1O[C@H]([C@@H](O)CO)C(O)=C1O`, the call in [7] was inactive. In addition, in experiment [8], the Potency entry is “inactive”. Also, the max response in experiment [9] was 26.8% and 1.51%; in experiment [6], -4.25% and 24.7%; in experiment [10] it was -2.8% and 5.16%.
Turning to `NCCNCCNCCNCCN`, in [7], the compound was called inactive. For the same compound, the Potency result in experiment [8] was “inactive”. Further, the max response is -13.9% and 10.9% in experiment [9]; -2.7% in [6]; -15.2% and 3.69% in experiment [10].
Regarding `COc1ccccc1O`, the result in [7] was inactive. Further, the Potency entry in experiment [8] was “inactive”. In addition, the max response in experiment [9] was 0.99% and -1.64% and 4.12%; in [6], -0.65%; in [10], 2.42% and 2.72% and -4.36%.
For the compound `CC1=C(/C=C/C(C)=C/C=C/C(C)=C/C(=O)O)C(C)(C)CCC1`, the Potency result in experiment [1] was “inactive”. For the same compound, the max response in experiment [9] was -2.09% and 3.64%; in experiment [6] it was 12.7% and 23.7%; in [10], -2.27% and -2.67%. In addition, the result in experiment [3], in [4] and in experiment [5] was inactive.
On to `N[C@@H](CSCCCO)C(=O)O`, for which the max response in experiment [6] was -2.32%.
Still for that read-out and setting: for `CC(C)(O)c1ccccc1CC[C@@H](SCC1(CC(=O)O)CC1)c1cccc(/C=C/c2ccc3ccc(Cl)cc3n2)c1` the value was -7.08%; for `O=c1cc[nH]c(=S)[nH]1`, 12.7%; for `C/C(=C(\CCOP(=O)(O)O)SC(=O)c1ccccc1)N(C=O)Cc1cnc(C)nc1N`, 7.95%.
Regarding `CCCCOC(=O)c1ccc(O)cc1`, the Potency entry in experiment [8] is “inactive”. For the same compound, the max response in [9] was 4.31% and -13.4%; in [6] it was 0.124%; in experiment [10] it was -12.8% and -6.18%.
As for `CC1(C)S[C@@H]2[C@H](NC(=O)Cc3ccccc3)C(=O)N2[C@H]1C(=O)O` (tested in a mixture with another compound), the max response in experiment [6] was -2.5%.
On to `NC(=O)N/N=C/c1ccc([N+](=O)[O-])o1`, for which the Potency entry in experiment [8] was “inactive”. Besides, the max response in [9] is -20.9%; in [10], -5.04% and -17.6%.
In the case of `CN1[C@@H]2CC[C@H]1CC(OC(=O)C(O)c1ccccc1)C2` (stereo partly drawn), in experiment [6], the max response was -8.53% and 3.5% and -4.14%.
In the case of `COC(=O)C1=C(C)NC(C)=C(C(=O)OC)C1c1ccccc1[N+](=O)[O-]`, the max response in [9] was -20.5%; in experiment [6], 13.4% and 13.1%. Further, the outcome in experiment [3], in [4] and in experiment [5] was inactive.
With `CC(=O)Oc1c(C)c(C)c2c(c1C)CC[C@@](C)(CCC[C@H](C)CCC[C@H](C)CCCC(C)C)O2`, in experiment [6], the max response is -2.38% and 13.2% and -6.36%.
For the compound `C=CCn1c(=O)n([C@@H]2O[C@H](CO)[C@@H](O)[C@H]2O)c2nc(N)[nH]c(=O)c21`, the max response in experiment [6] is 7.63%.
Same read-out and setting: for `COc1cc(C)c(Cc2cnc(N)nc2N)cc1OC` the value was -2.96%; for `CC/C=C(\C(=O)N[C@@H]1C(=O)N2C(C(=O)OCOC(=O)C(C)(C)C)=C(COC(N)=O)CS[C@H]12)c1csc(N)n1`, 11.6% and -14.5%.
For `CCN(CC)C(C)CN1c2ccccc2Sc2ccccc21` (stereo not drawn), the outcome in [3], in [4] and in [5] was inactive. Further, the max response in experiment [6] is 2.08% and 2.32%.
With `O=C(O)c1ccccc1O`, the max response in [6] was 6.2% and -5.06%.
For the compound `CCOC(=O)c1ccc(O)cc1`, the max response in experiment [9] is -0.862%; in experiment [6], 10.3%; in experiment [10] it was -3.62%.
Take `C[C@H](N)[C@H](O)c1cccc(O)c1`: the max response in [6] is 5.58%.
Regarding `CC(=O)CCC(=O)O`, the max response in [6] is 13.5%.
Turning to `C[C@H](NC(CCc1ccccc1)C(=O)O)C(=O)N1CCC[C@H]1C(=O)O` (stereo partly drawn), the max response in [6] was 7.34%.
Same read-out and setting: in the case of `OC[C@H]1O[C@@H](O[C@@H]2[C@@H](CO)O[C@](O)(CO)[C@H]2O)[C@H](O)[C@@H](O)[C@H]1O` it was -3.99%; in that of `CC(C)c1c(C(=O)Nc2ccccc2)c(-c2ccccc2)c(-c2ccc(F)cc2)n1CC[C@@H](O)C[C@@H](O)CC(=O)O`, -14.7%.
Consider `NC(CSCC(=O)O)C(=O)O` (stereo not drawn), for which, in experiment [6], the max response is -8.42%.
Consider `O=C(O)c1ccccn1`, for which the max response in experiment [6] was -0.573%.
Consider `CC1(C)OC(=O)NC1=O`, for which the max response in experiment [6] is 2.42%.
Turning to `Oc1cn2c(n1)Nc1ccc(Cl)c(Cl)c1C2`, the max response in [6] was 2.25% and 14.5%.
On the same count and under the same terms, for `CCCCN(CCCC)CCCOC(=O)c1ccc(N)cc1` the value was 0.616%.
As for `C[C@](N)(Cc1ccc(O)cc1)C(=O)O`, the outcome in [3], in experiment [4] and in [5] was inactive.
For `C[C@@H]1CC[C@@]2(OC1)O[C@H]1C[C@H]3[C@@H]4CC[C@H]5C[C@@H](O)CC[C@]5(C)[C@H]4CC(=O)[C@]3(C)[C@H]1[C@@H]2C`, the max response in experiment [6] was -9.03%.
For `NCC(=O)CCC(=O)O`, in [6], the max response was 0.855%.
Still for that read-out and setting: in the case of `CC1CC(OC(=O)C(O)c2ccccc2)CC(C)(C)N1C` (stereo not drawn) it was 12.1% and 4.11%.
On to `[Cl][In]([Cl])[Cl]`, for which, in experiment [8], the Potency entry is “inactive”. For the same compound, the max response was 5.32% in experiment [9]; -7.04% and -5.36% in experiment [6]; 7.88% in [10].
For `COc1ccc2c(c1)C(=O)N(CCc1ccc(S(=O)(=O)NC(=O)NC3CCCCC3)cc1)C(=O)C2(C)C`, the max response in experiment [6] was 22.2%.
As for `Cc1cc(O)cc2c1O[C@](C)(CCC[C@H](C)CCC[C@H](C)CCCC(C)C)CC2`, the max response in experiment [6] was -2.34% and 0.0933%.

For the origin of these results see PubChem BioAssay (NCATS).
